From the supplement of paper PMC6992640
Counter-ions that a name gives are not always drawn. ± gives the standard deviation of the averaged measurements.

How the values were obtained:
Assay in all cases: cell viability (% of vehicle); higher = less cytotoxic
Conditions in all cases: 10 µM; 72 h
HCI01 = system: HCI01 (cells of a triple-negative basal-like breast cancer xenograft)
HCI03 = system: HCI03 (cells of an ER-positive luminal breast cancer xenograft)
HCI09 = system: HCI09 (cells of a triple-negative luminal androgen receptor type breast cancer xenograft)
HCI11 = system: HCI11 (cells of an ER-positive luminal breast cancer xenograft)
UCD52 = system: UCD52 (cells of a triple-negative basal-like breast cancer xenograft)
WHIM2 = system: WHIM2 (cells of a triple-negative basal-like breast cancer xenograft)
HCI13 = system: HCI13 (cells of an ER-positive luminal breast cancer xenograft)
HCI16 = system: HCI16 (cells of a triple-negative basal-like breast cancer xenograft)
WHIM30 = system: WHIM30 (cells of a triple-negative basal-like breast cancer xenograft)
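Further: PDX cells carrying CMV promoter-driven luciferase, viability read as total photon flux per second by IVIS imaging following D-luciferin, vehicle control 0.1% DMSO.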

Structure (SMILES) | cell viability (HCI01) | cell viability (HCI03) | cell viability (HCI09) | cell viability (HCI11) | cell viability (UCD52) | cell viability (WHIM2) | cell viability (HCI13) | cell viability (HCI16) | cell viability (WHIM30)
O=c1c(-n2ccnn2)c[nH]n1-c1cc(N2CCOCC2)ncn1 [Molidustat (BAY85-3934)] | 142 ± 4.8 | 121 | 27.2 ± 1.8 | 121 | 163 ± 3.5 | 104 ± 7.3 |  |  | 
COCCCOc1ccnc(C[S+]([O-])c2nc3ccccc3[nH]2)c1C (configuration not stated) [Rabeprazole sodium] | 167 ± 75 | 197 | 82.4 ± 28 | 115 | 178 ± 5.8 | 135 ± 15 |  |  | 
CC12C=CC(=O)C=C1CCC1C2C(O)CC2(C)C1CCC2(O)C(=O)CO (configuration not stated) [Prednisolone] | 135 ± 39 | 175 | 166 ± 82 | 132 | 173 ± 4.8 | 114 ± 2.7 |  |  | 
CCc1c2c(nc3ccc(OC(=O)N4CCC(N5CCCCC5)CC4)cc13)-c1cc3c(c(=O)n1C2)COC(=O)[C@]3(O)CC [Irinotecan HCl Trihydrate] | 70.8 ± 22 | 165 | 120 ± 25 |  | 104 ± 17 | 68 ± 3.8 | 114 ± 15 | 105 | 107 ± 19
CC(C)(C#N)c1cc(Cn2cncn2)cc(C(C)(C)C#N)c1 [Anastrozole] | 160 ± 20 | 149 | 108 ± 23 | 120 | 111 ± 11 | 132 ± 22 |  | 120 | 124.2 ± 0.85
CC1CC2C3CC(F)C4=CC(=O)C=CC4(C)C3(F)C(O)CC2(C)C1(O)C(=O)CO (configuration not stated) [Flumethasone] | 144 ± 49 | 180 | 140 ± 56 | 145 | 166 ± 22 | 93.2 ± 12 |  |  | 163 ± 5.2
CC(C)[N+]1(C)C2CCC1CC(OC(=O)C(CO)c1ccccc1)C2.[Br-] (configuration not stated) [Ipratropium Bromide] | 138 ± 45 | 151 | 158 ± 79 | 108 | 148 ± 5.2 | 103 ± 15 |  |  | 180 ± 23
Nc1nc2[nH][nH]nc-2c(=O)n1 [Azaguanine-8] | 158 ± 48 | 146 | 137 ± 21 |  | 102 ± 55 | 96.01 ± 0.31 | 150 ± 9.1 |  | 119 ± 14
Oc1ccc(OCc2ccccc2)cc1 [Monobenzone] | 187 ± 11 | 180 |  | 157 | 167 ± 14 | 145 ± 23 | 181 ± 4.9 | 153 | 
O=C([O-])CC(O)CC(O)C=Cc1c(C2CC2)nc2ccccc2c1-c1ccc(F)cc1.O=C([O-])CC(O)CC(O)C=Cc1c(C2CC2)nc2ccccc2c1-c1ccc(F)cc1.[Ca+2] (configuration not stated) [Pitavastatin Calcium] | 83.9 ± 10 | 78.4 | 53.9 ± 27 |  | 50.2 ± 1.3 | 67.8 ± 23 | 148 ± 27 | 113 | 93.3 ± 4.9
CCOC(=O)OC1(C(=O)OCCl)CCC2C3CCC4=CC(=O)C=CC4(C)C3C(O)CC21C (configuration not stated) [Loteprednol etabonate] | 90.8 ± 59 | 196 | 150 ± 70 | 123 | 158 ± 33 | 105 ± 11 |  |  | 198 ± 12
CCc1c2c(nc3ccc(OC(=O)N4CCC(N5CCCCC5)CC4)cc13)-c1cc3c(c(=O)n1C2)COC(=O)C3(O)CC (configuration not stated) [Irinotecan] | 110 ± 6 | 133 | 174 ± 80 |  | 107 ± 6.1 | 67.4 ± 6.7 | 121 ± 2.2 | 140 | 113 ± 8.8
O=C(Nc1cccc2c(=O)cc(-c3nn[nH]n3)oc12)c1ccc(OCCCCc2ccccc2)cc1 [Pranlukast] | 96.3 ± 9.7 | 97.5 | 64 ± 5.3 | 101 | 102 ± 2.1 | 65.3 ± 11 |  | 147 | 152 ± 11
CC(=O)OCC(=O)[C@@]12N=C(C)O[C@@H]1C[C@H]1[C@@H]3CCC4=CC(=O)C=C[C@]4(C)[C@H]3[C@@H](O)C[C@@]12C [Deflazacort] | 107 ± 38 | 141 | 137 ± 32 | 133 |  | 119 ± 14 |  |  | 145 ± 3.2
CC1CC2C3CCC4=CC(=O)C=CC4(C)C3(Cl)C(O)CC2(C)C1(OC(=O)c1ccco1)C(=O)CCl (configuration not stated) [Mometasone furoate] | 94.8 ± 29 | 151 | 118 ± 30 | 115 | 139.5 ± 0.18 | 83.5 ± 7.3 |  |  | 
CC(C)n1c(C=CC(O)CC(O)CC(=O)[O-])c(-c2ccc(F)cc2)c2ccccc21.[Na+] (configuration not stated) [Fluvastatin Sodium] | 91.3 ± 15 | 135 | 61.2 ± 11 |  | 54.9 ± 4.7 | 59.6 ± 0.62 |  | 135 | 113 ± 11
CC12CCC(=O)C=C1CCC1C2C(O)CC2(C)C1CCC2(O)C(=O)CO (configuration not stated) [Hydrocortisone] | 103 ± 13 | 126 | 132 ± 57 | 113 | 124 ± 4.5 | 95.6 ± 4.8 |  |  | 198 ± 13
CC(=O)OCC(=O)[C@@]12OC(C)(C)O[C@@H]1C[C@H]1[C@@H]3C[C@H](F)C4=CC(=O)C=C[C@]4(C)[C@@]3(F)[C@@H](O)C[C@@]12C [Fluocinonide] | 75.9 ± 53 | 179 | 127 ± 39 | 129 | 156 ± 2.6 | 94.6 ± 31 |  |  | 175.6 ± 0.94
O=C(O)CC(O)CC(O)C=Cc1c(C2CC2)nc2ccccc2c1-c1ccc(F)cc1 (configuration not stated) [Pitavastatin] | 119 ± 18 | 125 | 102 ± 19 |  | 74.9 ± 9.2 | 93.6 ± 47 |  | 171 | 92.2 ± 11

Structure (SMILES) | cell viability (HCI01) | cell viability (HCI03) | cell viability (HCI09) | cell viability (HCI11) | cell viability (UCD52) | cell viability (WHIM2) | cell viability (HCI13) | cell viability (HCI16) | cell viability (WHIM30)
NCCc1cnc[nH]1.O=P(O)(O)O.O=P(O)(O)O [Histamine Phosphate] | 117 ± 18 | 117 | 95.2 ± 15 | 98.4 | 99.9 ± 17 | 98.8 ± 4.3 |  | 131 | 149 ± 14
CC1CC2C(C(O)CC3(C)C2CCC3(O)C(=O)CO)C2(C)C=CC(=O)C=C12 (configuration not stated) [Methylprednisolone] | 145 ± 24 | 156 | 123 ± 34 | 136 | 154 ± 11 | 119 ± 8.1 |  |  | 194 ± 12
CCC(=O)OC1(C(=O)SCF)C(C)CC2C3CC(F)C4=CC(=O)C=CC4(C)C3(F)C(O)CC21C (configuration not stated) [Fluticasone propionate] | 76.7 ± 52 | 166 | 128 ± 33 | 133 | 128 ± 14 | 102 ± 44 |  |  | 
CN(C)Cc1c(C(=O)NCCOc2ccc(C(=O)NO)cc2)oc2ccccc12 |  | 128 | 70.8 ± 49 | 9.68 |  | 80.6 ± 8.5 | 56.1 ± 17 |  | 
O=c1[nH]c(=O)n(C2CC(O)C(CO)O2)cc1I (configuration not stated) [Idoxuridine] | 165 ± 77 |  | 106 ± 8.6 | 106 | 112 ± 6.1 |  |  | 129 | 116.3 ± 1.1
COC1=CC(=O)C[C@@H](C)[C@]12Oc1c(Cl)c(OC)cc(OC)c1C2=O [Griseofulvin] | 127 ± 7.9 |  | 141 ± 30 | 98.7 | 136 ± 24 | 121 ± 36 | 128 ± 5.8 | 128 | 190 ± 15
COc1ccc(-c2cc(=O)c3c(O)cc(O)cc3o2)cc1O [Diosmetin] | 169 ± 46 |  | 170 ± 120 |  |  |  |  | 181 | 
OCC1OC(Oc2cc(O)cc(C=Cc3ccc(O)cc3)c2)C(O)C(O)C1O (configuration not stated) [Polydatin] | 155 ± 18 |  | 113 ± 15 | 142 |  | 109 ± 35 | 99.9 ± 1.1 | 195 | 
CC[C@]1(O)C[C@H]2CN(CCc3c([nH]c4ccccc34)[C@@](C(=O)OC)(c3cc4c(cc3OC)N(C=O)[C@H]3[C@@](O)(C(=O)OC)C(OC(C)=O)[C@]5(CC)C=CCN6CC[C@]43C65)C2)C1.O=S(=O)(O)O (some centres not stated) [Vincristine] |  | 111 | 91.3 ± 26 | 112 | 85.1 ± 13 | 90.5 ± 12 | 42.2 ± 2.8 | 200 | 153 ± 16
Cc1nnc(C(C)C)n1C1CC2CCC(C1)N2CCC(NC(=O)C1CCC(F)(F)CC1)c1ccccc1 (configuration not stated) [Maraviroc] | 110 ± 12 |  | 95.9 ± 3.6 | 129 | 88.8 ± 1.3 | 91.4 ± 26 | 73.7 ± 15 | 163 | 123 ± 18
CCCc1nc(C(C)(C)O)c(C(=O)OCc2oc(=O)oc2C)n1Cc1ccc(-c2ccccc2-c2nn[nH]n2)cc1 [Olmesartan medoxomil] |  | 150 | 110 ± 1.2 | 162 | 168 ± 28 | 105 ± 20 | 128 ± 2.5 | 182 | 177 ± 30
CC1(C)CCC(CN2CCN(c3ccc(C(=O)NS(=O)(=O)c4ccc(NCC5CCOCC5)c([N+](=O)[O-])c4)c(Oc4cnc5[nH]ccc5c4)c3)CC2)=C(c2ccc(Cl)cc2)C1 | 83.9 ± 55 |  | 61.5 ± 30 | 68.4 | 101 ± 14 | 151 ± 32 | 129 ± 10 | 80 | 99.4 ± 53
CCC(CO)Nc1nc(NCc2ccccc2)c2ncn(C(C)C)c2n1 (configuration not stated) [Roscovitine (Seliciclib,CYC202)] | 80.4 ± 47 |  | 55.1 ± 22 | 176 | 145 ± 25 | 90.4 ± 1.3 | 77.4 ± 2.6 | 138 | 123 ± 4.2
O=c1oc2cc(O)ccc2s1 [Tioxolone] | 115.5 ± 0.72 |  | 87.9 ± 13 | 96.8 | 109.1 ± 0.84 | 129 ± 28 | 85.9 ± 17 | 172 | 145 ± 30
COc1ccccc1Oc1c(NS(=O)(=O)c2ccc(C(C)(C)C)cc2)nc(-c2ncccn2)nc1OCCO.O [Bosentan Hydrate] |  | 124 | 87.8 ± 26 | 101 | 125 ± 8.9 | 87.1 ± 8.3 | 172 ± 36 |  | 184 ± 2.7
Cc1[nH]c2ccccc2c1CCNCc1ccc(C=CC(=O)NO)cc1 [Panobinostat (LBH589)] |  | 130 | 68.3 ± 34 |  |  | 36.5 ± 3 | 45 ± 8.7 |  | 
CCN(CC)CCOc1ccc(C(=C(Cl)c2ccccc2)c2ccccc2)cc1.O=C(O)CC(O)(CC(=O)O)C(=O)O [Clomiphene citrate] |  | 51.5 | 34.9 ± 3.9 | 95.8 | 62.5 ± 0.63 | 35.1 ± 12 | 39.3 ± 1.4 | 134 | 146 ± 15
CCn1cc(C(=O)O)c(=O)c2cnc(N3CCCC3)nc21 [Piromidic Acid] | 151 ± 52 |  | 132 ± 5 | 110 | 145 ± 4.4 |  | 171 ± 27 | 125 | 
CNCCc1ccccn1.Cl.Cl [Betahistine 2HCl] |  | 134 | 103 ± 23 | 140 | 133 ± 48 | 93.5 ± 30 | 89.7 ± 17 |  | 186 ± 14
